Screening data as filed in PubChem.
This excerpt belongs to a sample that is enriched for hits.
LmPK inhibitor: LmPK (Leishmania mexicana) enzyme inhibition; Q27686; purified LmPK, Kinase-Glo ATP luminescence, 1 h; Potency, µM (highest dose often 57.5 µM), inactives show at the highest dose activity change, negative = inhibition, most hits filed as inhibitors; 290,000 compounds, 0.37% hits; AID 1721; further: potency means the concentration at half of the fitted maximal effect; on the % scale 0 is the no-effect control and ±100 the full control effect
Target sequence (Q27686 whole entry, looked up): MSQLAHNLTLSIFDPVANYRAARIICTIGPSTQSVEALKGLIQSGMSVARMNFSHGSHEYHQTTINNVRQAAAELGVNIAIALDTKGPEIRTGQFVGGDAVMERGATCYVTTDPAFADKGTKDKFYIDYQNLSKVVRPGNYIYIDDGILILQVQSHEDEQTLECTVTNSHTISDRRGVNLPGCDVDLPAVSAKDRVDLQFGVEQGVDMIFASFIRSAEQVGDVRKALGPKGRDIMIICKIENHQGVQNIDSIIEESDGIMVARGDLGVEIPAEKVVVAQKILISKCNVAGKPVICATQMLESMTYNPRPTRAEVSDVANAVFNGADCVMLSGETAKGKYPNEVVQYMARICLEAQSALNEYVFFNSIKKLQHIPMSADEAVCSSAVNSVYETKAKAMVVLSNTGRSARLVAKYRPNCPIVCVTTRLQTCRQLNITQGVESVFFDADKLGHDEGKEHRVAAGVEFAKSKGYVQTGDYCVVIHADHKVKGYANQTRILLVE
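Purified LmPK (0.1 nM) converted ADP (0.1 mM) to ATP with PEP (0.5 mM) in imidazole buffer pH 7.2 with KCl and MgCl2, 1 h at room temperature. ATP was read by Kinase-Glo luminescence; data normalized to uninhibited and no-enzyme controls.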
Shiga toxin inh: inhibitors of Shiga toxin in Vero cells; Vero cells, Shiga toxin protein synthesis inhibition reporter; inhibition, % at 38.7 µM; 290,000 compounds, 9.2% hits; AID 2315; in the data active means inhibition mostly above about 28%, no sharp cut-off; inactive means mostly below about 43%; further: 0% is about no effect
Cycloheximide cs: affects cycloheximide protein synthesis inhibition readout, counter-screen. cell reporter, cycloheximide protein synthesis inhibition counterscreen. max response, %. 300,000 compounds, 12% hits; in the data active means max response mostly above about 13%, no sharp cut-off; inactive means mostly below about 14%; further: read at 38.3 µM for the half of the compounds with a filed dose; 0% is about no effect
TbPYK inhibitor: inhibitors of Trypanosoma brucei pyruvate kinase. Q57TT1. 410,000 compounds, 0.12% hits. TbPYK enzyme, Kinase-Glo Plus ATP luminescence, 45 min. Potency, µM (series often up to 76.8 µM), without a hit: at the top dose activity, negative = inhibition, hits mostly inhibitors; further: potency means the concentration at half of the fitted maximal effect; on the % scale 0 is the no-effect control and ±100 the full control effect; nearly all actives have a fitted effect of over 50% in size
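Enzyme and substrate buffer are dispensed first and compound is pin-transferred. ADP at 130 uM final then starts the reaction, which runs 45 min at room temperature. Detection reagent is added for 10 min before luminescence is imaged.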
NS1 function inh: inhibitors of influenza NS1 protein function; Potency, µM (doses to about 46.1 µM), without a hit: at the top dose activity, positive = more growth; 270,000 compounds, 0.4% hits; calls by dose curve; further: potency means the concentration at half of the fitted maximal effect; actives are rising curves; nearly all actives have a fitted effect of over 50% in size
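Growth recovery, yeast-based: influenza A NS1 expressed in S. cerevisiae causes slow growth, and suppressors are detected by OD600. The parent strain without NS1 is used as positive control.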
SARS PLpro yeast: inhibitors of SARS-CoV papain-like protease in yeast | S. cerevisiae expressing SARS-CoV PLpro, growth rescue | Potency, µM (series often up to 32.9 µM), without a hit: at the highest dose activity, positive = growth rescue, hits mostly activators | 330,000 compounds, 0.19% hits; calls by dose curve; further: potency means the concentration at half of the fitted maximal effect; 0% is about no effect; nearly all actives have a fitted effect of over 55% in size
The depositor's hits bear a star; ? = inconclusive; . = not tested or not shown; [ ] = another dose, or the depositor's remark. Unless noted, the call rests on the fitted dose curve; in most records, active means well fitted curve in the direction sought with a large enough effect; inconclusive means small, poorly fitted or top-dose-only effect, or another doubt; inactive means no such curve, though single readings can be large; an effect the other way counts as inactive or inconclusive.

SMILES	LmPK inhibitor	Shiga toxin inh	Cycloheximide cs	TbPYK inhibitor	NS1 function inh	SARS PLpro yeast
COc1ccccc1C(=O)CC(=O)c1ccccc1	-4%	85*	68*	-2%	-8%	-2%
O=C(CSc1ccc(-c2cccs2)nn1)c1cccs1	7%	104*	46*	3%	.	-2%
CC(=Nc1ccc(O)cc1)c1sc2ccccc2c1O	-1%	95*	48*	0%	-24%	-16%
Cc1ccc(NC(=O)Cn2c(=S)[nH]c3ccccc32)cc1	-13%	42	22*	-26%	.	2%
CCN(CC)CCOC(=O)c1ccc(N=CC2=C(O)CC(C)(C)CC2=O)cc1	.	.	.	4%	.	.
Nc1ccc2nc(SCC(=O)c3ccccc3)sc2c1	-5%	68*	45*	10%	-26%	-20%
NC(CC(=O)Nc1ccc(Oc2cc(F)c(F)cc2Br)cc1)C(=O)O (centres undefined)	.	-4	-4	.	.	.
Cc1cc(-n2c(C)nc3ccccc3c2=O)ccc1NC(=O)C(F)(F)F	.	.	.	1%	.	.
CC1CCC(NC(=O)CCC(=O)N2CC(C)Oc3ccccc32)CC1 (centres undefined)	-1%	21	15*	0%	12%	4%
Cc1ccc(NC(=O)c2ccccc2)s1	?	100*	39*	-5%	-34%	-21%
CCC1(c2ccccc2)NC(=O)NC1=O (centres undefined)	.	-8	10	.	.	.
O=C(Nc1ccc(-c2nc3ccccc3o2)cc1)c1cc(-n2cnnc2)ccc1Cl	2%	56*	23*	2%	4%	16%
CN1CCN(c2nc(-c3ccc(Br)cc3)nnc2-c2ccccc2)CC1	1%	11	22*	-1%	-7%	-1%
O=C(Nc1ccccc1C(F)(F)F)c1cnccn1	6%	-20	2	-1%	-5%	5%
Cc1ccc(C(=O)NC(=S)N2CCN(c3cc(C)ccc3C)CC2)cc1	-3%	49*	38*	1%	19%	6%
CNS(=O)(=O)c1cn(CC(=O)Nc2cccc(C(F)(F)F)c2)cc1S(=O)(=O)NC	.	.	.	1%[15.4 µM]	.	.
COc1ccc2nc(-c3ccc(N(C)C)cc3)sc2c1	.	25*	32*	.	.	.
OC1CCN(Cc2ccc(OCc3ccccc3)cc2)CC1	4%	.	19*	3%	-2%	6%
Cc1cccnc1NC(=O)CN1C(=O)COc2ccc(Cl)cc21	0%	7	0	3%	22%	-3%
O=C(N/N=C(/c1ccccc1)c1ccncc1)c1ccc2c(c1)OCO2	-1%	-5	-4	-11%	-2%	10%
Fc1ccc(-n2ncc3c(Nc4ccc(Oc5ccc(Cl)cc5)cc4)ncnc32)cc1	.	.	.	0%	.	.
O=C(c1ccc(-c2ccccc2)c(F)c1)C1CCCN(CCCn2cccn2)C1 (centres undefined)	4%	14	9	0%	0%	-2%
Cn1cc(Cl)c(C(=O)OCC(=O)c2ccccc2)n1	-6%	36*	27*	-2%	0%	0%
CC(=NCCc1ccccc1)C1=C(O)CSC1=O	-5%	14	28*	-11%	-5%	11%
O=C(CC1Sc2ccccc2NC1=O)OCC(=O)N1CCc2ccccc21 (centres undefined)	1%	92*	32*	-5%	8%	1%
SMILES	LmPK inhibitor	Shiga toxin inh	Cycloheximide cs	TbPYK inhibitor	NS1 function inh	SARS PLpro yeast
CCCCOCCCNC(=O)COc1ccccc1	9%	-8	-2	4%	-8%	?
CCCSc1nnc(Nc2ccccc2C)s1	-20%	63*	62*	-1%	-14%	-4%
COc1cc(CNC(=O)CSCc2nc3cccnc3n2C2CCCCC2)cc(OC)c1OC	.	.	.	-14%	.	.
CCN(C(=O)COC(=O)C1CCN(S(=O)(=O)c2ccc(C)c(C)c2)CC1)C1CCCCC1	.	.	.	2%	.	2%
COC(=O)c1ccc(OC(=O)c2ccco2)cc1	-3%	-9	1	-1%	-37%	5%
CCCn1c(-c2cccs2)nc2ccccc21	1%	18	20	1%	-122%	-6%
CCOC(=O)/C=C/C(=O)OCC(=O)Nc1ccc(Cl)cn1	9%	15	17	-6%	-157%	-22%
COc1ccc(C(=O)Nc2ccccc2C(=O)NC2CC2)c(OC)c1OC	.	.	.	-1%	.	.
CCc1nc2cc(Cl)c(Cl)cc2nc1CC	-7%	-16	-2	-3%	-2%	-1%
O=C(Nc1ccc2c(c1)OCO2)C1CC(c2ccccc2Cl)=NO1 (centres undefined)	-1%	48*	20	0%	-33%	-4%
O=C(c1ccc(Cl)nc1)N1CCN(S(=O)(=O)c2ccccc2)CC1	2%	-3	-1	4%	-40%	-2%
Nc1nc(CSc2n[nH]c(-c3ccccc3)n2)nc(Nc2ccccc2)n1	-1%	-10	-1	1%	-22%	-1%
c1coc(CN(Cc2ccco2)c2ncnc3c2oc2ccccc23)c1	1%	40	19*	-21%	-9%[9.22 µM]	-55%
CCNC(=S)/N=C(\N)Nc1nc(C)c2cc(C)ccc2n1	2%	88*	43*	-3%	0%	-2%
Cc1cccc(OCC(=O)Nc2nnc(-c3ccco3)s2)c1	-1%	-11	-1	-8%	9%	-6%
COc1ccccc1C(=O)Nc1nnc(S(=O)(=O)N2CCOCC2)s1	1%	16	14*	-7%	-8%	2%
Cc1onc(-c2c(F)cccc2Cl)c1C(=O)N1CCN(c2ncc(Br)cn2)CC1	-2%	-3	1	2%	-5%	-3%
Cc1nc(N)sc1C(=O)N/N=C/c1c[nH]c2ccccc12	3%	38	21*	7%	11%	-2%
O=c1[nH]c(N/N=C/c2ccccc2)nc2ccccc12	-7%	72*	43*	7%	-19%	-4%
CC(=O)N1CCc2[nH]c3ccccc3c2C1	2%	20	-2	1%	-3%	2%
COc1cccc(-c2nc(-c3ccc4c(c3)NC(=O)CO4)cs2)c1	3%	105*	50*	-11%	.	-3%
CCOC(=O)c1c(C)[nH]c(C(=O)NNC(=O)c2ccccc2)c1C	-1%	89*	31*	-5%	5%	3%
OCc1nc2c(ccc3ccccc32)[nH]1	-3%	10	12*	1%	12%	2%
COc1ccccc1/C=C/C=N/NC(=O)c1cccs1	-15%	116*	44*	5%	-31%	-2%
CCN(CC)S(=O)(=O)c1cccc(C(=O)Nc2ccccc2C(=O)Nc2ccc(Cl)cc2)c1	.	.	.	-7%	.	.
O=C(N/N=C/c1coc2ccccc2c1=O)c1ccccc1Br	0%	-3	-2	-2%	-33%	-14%
CC1(CCc2ccccc2)NC(=O)N(CC(=O)N2CCc3ccccc32)C1=O (centres undefined)	.	.	.	1%	.	.
Cc1ccc2c(c1)cc(C(=O)NCc1ccccc1C)n2C	.	.	.	-1%	.	.
CSc1n[nH]c(NCc2ccc(C)cc2)n1	6%	72*	40*	-4%	5%	-8%
COC(=O)/C(=C/c1cccc([N+](=O)[O-])c1)NC(=O)c1ccc(OC)cc1	3%	76*	53*	-2%	?	22%
